Out of some 5,500 compounds screened, about 2,000 (36%) were called active. Inconclusive results (about 18%) are left out. No stated cut-off is given here; in the data, active means normalized growth mostly below about 0.91 (no sharp cut-off); inconclusive means no clear call, values can overlap the other calls; inactive means mostly above about 0.92. Some of the results follow.
Experiment: chemical genetic growth profiling, strain panel (AID 1159580);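 further: tested at 20 µM; growth read once vehicle control cultures reached saturation at 30 °C; 1 = growth at the plate median or of vehicle wells; lower values mean less growth of the strain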
Details: S. cerevisiae deletion strains, growth OD

Measured: normalized growth

CCOC(=O)c1c(C)cc(O)c(C)c1O
active: locus YDR101C, strain arx1, active compounds read low 0.901 | locus YDR318W, strain mcm21, active compounds read low 0.901 | locus YDR388W, active compounds read low 0.916 | locus YGL086W, strain mad1, active compounds read low 0.916 | locus YIL125W, strain kgd1, active compounds read low 0.922 | locus YKR001C, strain vps1, active compounds read low 0.887 | locus YLR371W, strain rom2, active compounds read low 0.717 | locus YLR418C, strain cdc73, active compounds read low 0.806 | locus YNL307C, strain MCK1, active compounds read low 0.875 | locus YOL147C, strain pex11, active compounds read low 0.914 | locus YPR119W, strain clb2, active compounds read low 0.928
inactive: locus YBR021W, strain FUR4, active compounds read low 0.975 | locus YBR229C, strain ROT2, active compounds read low 0.976 | locus YCL029C, strain bik1, active compounds read low 0.955 | locus YDL035C, strain GPR1, active compounds read low 1.01 | locus YDL074C, strain BRE1, active compounds read low 0.981 | locus YDL101C, strain DUN1, active compounds read low 0.986 | locus YDL134C, strain PPH21, active compounds read low 0.979 | locus YDL185W, strain tfp1, active compounds read low 0.969 | locus YDL192W, strain arf1, active compounds read low 0.931 | locus YDR150W, strain NUM1, active compounds read low 0.98 | locus YDR162C, strain NBP2, active compounds read low 0.966 | locus YDR502C, strain sam2, active compounds read low 0.929 | locus YEL061C, strain CIN8, active compounds read low 0.975 | locus YER110C, active compounds read low 0.938 | locus YER155C, strain BEM2, active compounds read low 0.941 | locus YER167W, strain BCK2, active compounds read low 0.961 | locus YGL078C, strain dbp3, active compounds read low 0.968 | locus YGL248W, strain PDE1, active compounds read low 0.992 | locus YGR135W, strain pre9, active compounds read low 0.931 | locus YGR252W, strain gcn5, active compounds read low 1.07 | locus YHR030C, strain SLT2, active compounds read low 0.978 | locus YHR079C, strain IRE1 (second series), active compounds read low 0.945 | locus YHR094C, strain hxt1, active compounds read low 0.932 | locus YHR129C, strain ARP1, active compounds read low 0.988 | locus YHR200W, strain rpn10, active compounds read low 0.933 | locus YIL066C, strain RNR3, active compounds read low 0.999 | locus YIL073C, strain SPO22, active compounds read low 1.02 | locus YIR030C, strain dcg1, active compounds read low 0.952 | locus YJL095W, strain BCK1, active compounds read low 0.936 | locus YJL134W, strain LCB3, active compounds read low 0.965 | locus YJL168C, strain set2, active compounds read low 0.945 | locus YJL187C, strain SWE1 (second series), active compounds read low 0.996 | locus YJR043C, strain POL32, active compounds read low 0.949 | locus YKL009W, strain mrt4, active compounds read low 1.01 | locus YKL068W, active compounds read low 0.945 | locus YKL085W, strain MDH1 (second series), active compounds read low 0.943 | locus YKL085W, strain MDH1, active compounds read low 0.943 | locus YLR039C, strain RIC1, active compounds read low 1.04 | locus YLR058C, strain SHM2, active compounds read low 0.97 | locus YLR102C, strain apc9, active compounds read low 0.946 | locus YLR268W, strain sec22, active compounds read low 0.918 | locus YLR330W, strain CHS5, active compounds read low 0.976 | locus YML016C, strain PPZ1, active compounds read low 0.956 | locus YML032C, strain rad52, active compounds read low 0.917 | locus YML124C, strain tub3, active compounds read low 0.935 | locus YMR078C, strain ctf18, active compounds read low 0.924 | locus YMR223W, strain ubp8, active compounds read low 0.952 | locus YMR263W, strain SAP30, active compounds read low 0.97 | locus YMR307W, strain GAS1, active compounds read low 0.923 | locus YNL067W, strain RPL9B, active compounds read low 0.978 | locus YNL233W, strain BNI4, active compounds read low 0.956 | locus YNL250W, strain rad50, active compounds read low 0.963 | locus YNL271C, strain bni1, active compounds read low 0.941 | locus YNL298W, strain CLA4, active compounds read low 0.964 | locus YNL322C, strain KRE1, active compounds read low 0.968 | locus YNR052C, strain pop2, active compounds read low 0.993 | locus YOL006C, strain TOP1, active compounds read low 0.887 | locus YOL012C, strain htz1 0.713 | locus YOR061W, strain CKA2, active compounds read low 0.98 | locus YOR069W, strain VPS5, active compounds read low 0.975 | locus YOR136W, strain idh2, active compounds read low 0.957 | locus YOR144C, strain elg1, active compounds read low 0.939 | locus YOR184W, strain ser1, active compounds read low 0.89 | locus YOR316C, strain cot1, active compounds read low 0.959 | locus YPL055C, strain LGE1, active compounds read low 0.954 | locus YPR141C, strain kar3, active compounds read low 0.924 | locus YPR163C, strain tif3, active compounds read low 0.918 | locus YPR167C, strain met16, active compounds read low 0.945 | strain wtn01, active compounds read low 0.909

CCOC(=O)c1c(C)c(Cl)c(O)c(Cl)c1O
active: locus YAL021C, strain ccr4, active compounds read low 0.682 | locus YAL026C, strain drs2, active compounds read low 0.469 | locus YAL030W, strain snc1, active compounds read low 0.692 | locus YBL061C, strain skt5, active compounds read low 0.637 | locus YBR009C, strain hhf1, active compounds read low 0.407 | locus YBR023C, strain chs3, active compounds read low 0.589 | locus YBR171W, strain sec66, active compounds read low 0.619 | locus YBR231C, strain swc5, active compounds read low 0.469 | locus YBR279W, strain paf1, active compounds read low 0.686 | locus YCL011C, strain gbp2, active compounds read low 0.499 | locus YCL016C, strain dcc1, active compounds read low 0.495 | locus YCL061C, strain MRC1, active compounds read low 0.408 | locus YCL069W, strain vba3, active compounds read low 0.407 | locus YCR088W, strain abp1, active compounds read low 0.517 | locus YDL005C, strain med2, active compounds read low 0.76 | locus YDL040C, strain nat1, active compounds read low 0.663 | locus YDR001C, strain nth1, active compounds read low 0.516 | locus YDR069C, strain doa4, active compounds read low 0.72 | locus YDR137W, strain rgp1, active compounds read low 0.266 | locus YDR159W, strain sac3, active compounds read low 0.459 | locus YDR195W, strain ref2 0.697 | locus YDR297W, strain sur2, active compounds read low 0.677 | locus YDR334W, strain swr1, active compounds read low 0.361 | locus YDR335W, strain msn5, active compounds read low 0.517 | locus YDR392W, strain spt3, active compounds read low 0.0936 | locus YEL003W, strain gim4, active compounds read low 0.397 | locus YEL037C, strain rad23, active compounds read low 0.666 | locus YEL061C, strain CIN8 (second series), active compounds read low 0.171 | locus YER015W, strain faa2, active compounds read low 0.652 | locus YER016W, strain bim1, active compounds read low 0.559 | locus YER111C, strain swi4, active compounds read low 0.189 | locus YER155C, strain BEM2 (second series), active compounds read low 0.15 | locus YFR010W, strain ubp6, active compounds read low 0.696 | locus YGL167C, strain pmr1, active compounds read low 0.67 | locus YGL173C, strain kem1, active compounds read low 0.512 | locus YGL227W, strain vid30, active compounds read low 0.188 | locus YGL240W, strain doc1, active compounds read low 0.375 | locus YGL253W, strain hxk2, active compounds read low 0.254 | locus YHR013C, strain ard1, active compounds read low 0.634 | locus YHR027C, strain rpn1, active compounds read low 0.719 | locus YHR142W, strain chs7, active compounds read low 0.245 | locus YJL092W, strain hpr5, active compounds read low 0.456 | locus YJL095W, strain BCK1 (second series), active compounds read low 0.292 | locus YJL115W, strain asf1, active compounds read low 0.667 | locus YJL129C, strain trk1, active compounds read low 0.261 | locus YJL154C, strain vps35, active compounds read low 0.702 | locus YJL164C, strain tpk1, active compounds read low 0.467 | locus YJL166W, strain qcr8, active compounds read low 0.448 | locus YJL187C, strain SWE1, active compounds read low 0.61 | locus YKL160W, strain elf1, active compounds read low 0.454 | locus YKR026C, strain gcn3, active compounds read low 0.697 | locus YKR091W, strain srl3, active compounds read low 0.677 | locus YLL001W, strain dnm1, active compounds read low 0.563 | locus YLL026W, active compounds read low 0.436 | locus YLL041C, strain sdh2, active compounds read low 0.635 | locus YLR027C, strain aat2, active compounds read low 0.517 | locus YLR221C, strain rsa3, active compounds read low 0.398 | locus YLR258W, strain gsy2, active compounds read low 0.561 | locus YLR262C, strain YPT6 (second series), active compounds read low 0.277 | locus YLR320W, strain mms22, active compounds read low 0.27 | locus YLR342W, strain FKS1, active compounds read low 0.369 | locus YLR357W, strain rsc2, active compounds read low 0.64 | locus YLR370C, strain arc18, active compounds read low 0.701 | locus YLR384C, strain iki3, active compounds read low 0.681 | locus YML120C, strain ndi1, active compounds read low 0.409 | locus YMR058W, strain fet3, active compounds read low 0.429 | locus YMR125W, strain sto1, active compounds read low 0.259 | locus YMR129W, active compounds read low 0.651 | locus YMR205C, strain PFK2, active compounds read low 0.283 | locus YMR231W, strain pep5, active compounds read low 0.361 | locus YNL071W, strain lat1, active compounds read low 0.127 | locus YNL209W, strain ssb2, active compounds read low 0.753 | locus YNL248C, strain rpa49, active compounds read low 0.645 | locus YNL322C, strain KRE1 (second series), active compounds read low 0.783 | locus YNR049C, strain mso1, active compounds read low 0.432 | locus YOR001W, strain rrp6, active compounds read low 0.4 | locus YOR070C, strain gyp1, active compounds read low 0.499 | locus YOR080W, strain dia2, active compounds read low 0.701 | locus YOR083W, strain WHI5, active compounds read low 0.608 | locus YOR106W, strain vam3, active compounds read low 0.459 | locus YOR265W, strain rbl2, active compounds read low 0.676 | locus YOR270C, strain vph1, active compounds read low 0.214 | locus YOR290C, strain snf2, active compounds read low 0.424 | locus YPL051W, strain arl3, active compounds read low 0.414 | locus YPL078C, strain atp4, active compounds read low 0.391 | locus YPL106C, strain sse1, active compounds read low 0.568 | locus YPL240C, strain hsp82, active compounds read low 0.492
